Results taken from PubChem BioAssay AID1851 (National Center for Advancing Translational Sciences (NCATS), 2009).
Where “and” joins values, the source holds several entries; their conditions need not be identical. Identical values can stand only once. Among all 16,000 compounds or so, about 5,700 (36%) were called active. Roughly 24% stayed inconclusive and do not appear here. Calls come from the whole dose curve; as a rule, active = well fitted curve in the direction sought with a large enough effect; inconclusive = small, poorly fitted or top-dose-only effect, or effect the other way; inactive = no such curve, though single readings can be large or run the other way. The list shows a part of the results. More than one record can exist for a structure, and the calls need not agree.

biological target: Cytochrome P450 1A2 (Homo sapiens) (UniProt P05177); experiment: Cytochrome panel assay with activity outcomes; conditions: recombinant CYP, pro-luciferin dealkylation, luminescence, p450-cyp1a2; series mostly up to 57.1 µM
% is set by controls: 0 for no effect and ±100 for the full control effect.

Chain of Cytochrome P450 1A2 (Homo sapiens) (P05177 whole entry, looked up): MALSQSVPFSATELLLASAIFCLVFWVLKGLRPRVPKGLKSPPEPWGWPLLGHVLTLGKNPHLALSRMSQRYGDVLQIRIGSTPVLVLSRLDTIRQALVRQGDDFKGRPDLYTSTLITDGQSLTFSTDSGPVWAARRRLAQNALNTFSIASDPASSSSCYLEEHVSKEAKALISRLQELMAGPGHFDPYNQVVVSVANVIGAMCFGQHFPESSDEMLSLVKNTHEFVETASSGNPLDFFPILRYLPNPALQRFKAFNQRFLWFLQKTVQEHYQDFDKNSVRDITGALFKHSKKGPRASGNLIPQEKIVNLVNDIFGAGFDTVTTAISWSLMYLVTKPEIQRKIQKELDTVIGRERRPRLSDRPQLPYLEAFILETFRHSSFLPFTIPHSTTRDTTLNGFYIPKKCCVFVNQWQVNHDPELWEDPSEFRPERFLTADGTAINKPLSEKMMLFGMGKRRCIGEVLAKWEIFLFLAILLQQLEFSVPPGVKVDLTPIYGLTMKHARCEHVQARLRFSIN

SMILES	AC50	activity, negative = inhibition
Cc1ccc(N2C(=O)CC(c3ccsc3)C3=C2CC(C)(C)CC3=O)cc1 (configuration not stated)	inactive	–
CCCCCn1c(CN2CCN(c3cc(Cl)ccc3C)CC2)nc2c1c(=O)[nH]c(=O)n2C	inactive	–
O=C(Nc1ccccc1C(=O)Nc1ccc2c(c1)OCO2)c1ccco1	8.91 µM (active)	–
COc1cccc2cc(C(=O)CC3(O)C(=O)N(Cc4ccccc4)c4ccccc43)c(=O)oc12 (configuration not stated)	15.8 µM (active)	–
COc1cccc(NC(=S)N(CCc2nc3cc(C)c(C)cc3[nH]2)Cc2cccnc2)c1	14.1 µM (active)	–
Cc1ccc(N2C(=O)C(Cl)=C(NCc3ccccc3)C2=O)c(C)c1	11.2 µM (active)	–
O=C(NCCNc1ccc([N+](=O)[O-])cc1)c1ccccc1Br	inactive	–
COc1cccc(-c2nccc(NCc3ccccc3)n2)c1	0.501 µM (active)	–
COc1ccc(NC(=O)COC(=O)Cn2c(C)nc3ccccc32)cc1OC	inactive	–
O=C(O)[C@@H]1[C@@H](C(=O)NCc2cccnc2)[C@@H]2C=C[C@@H]1O2	–	-0.421% [at 2.29 µM] (inactive)
COc1cccc(Nc2ncc3nc(C)c(=O)n(CCC#N)c3n2)c1	1.26 µM (active)	–
O=C(Nc1cccc(F)c1)N1CCCC2(CCN(C(=O)c3ccncc3)CC2)C1	12.6 µM (active)	–
CO[C@@H]1COC(=O)[C@@H](CCSC)NC(=O)C/C=C\[C@@H](C)COC(=O)[C@H](C)NC(=O)C/C=C\[C@H]1C	–	-5.08% [at 11.4 µM] (inactive)
CC(=O)NCCNc1ncnc2ccc(-c3ccoc3)cc12	12.6 µM (active)	–
Cc1ccc(S(=O)(=O)N[C@H]2COC(=O)[C@@H](Cc3ccccc3)NC(=O)[C@@H](C)COC(=O)C/C=C\[C@@H]2C)cc1	–	-7.75% [at 11.4 µM] (inactive) and -3.67% [at 11.4 µM] (inactive)
CCNc1ncc2nc(-c3cccs3)c(=O)n(Cc3cccs3)c2n1	1.26 µM (active)	–
CC(C)CN1CCC2(CC1)CCN(C(=O)c1ccncc1)CC2	inactive	–
Cc1noc(C)c1C(=O)N1CCC2(CCN(Cc3nccs3)CC2)CC1	12.6 µM (active)	–
O=P(Cc1cc[n+]([O-])cc1)(c1ccccc1)c1ccccc1	inactive	–
CN(C)c1ccc(-c2nc(NCc3cccnc3)c3ccccc3n2)cc1	1.58 µM (active)	–
CC(C)(C)NC(=O)C(c1ccccn1)N(C(=O)C1CSC(=O)C1)c1ccc(F)cc1 (configuration not stated)	inactive	–

SMILES	AC50	activity, negative = inhibition
Cc1c(Cl)cccc1NC(=O)CN1CCC(C(O)(c2ccccc2)c2ccccc2)CC1	inactive	–
CNc1nc(-c2cccnc2)nc2ccccc12	0.1 µM (active)	–
CC(C)(C)CNC(CO)C12CC3CC(CC(C3)C1)C2 (configuration not stated)	inactive	–
COc1cccc(OC)c1OCCCN1CCOCC1	inactive	–
CCN1C(=O)[C@H]2[C@H]3[C@H](O)[C@H](O)C/C(=N/O[C@@H]4O[C@@H](COC(C)=O)[C@@H](OC(C)=O)[C@@H](OC(C)=O)[C@H]4OC(C)=O)[C@H]3CC[C@@H]2C1=O	–	-5.44% [at 11.4 µM] (inactive)
CC(C)NC(=O)N1CC2(CCN(C(=O)c3ccncc3)CC2)C1	inactive	–
CCC(=O)NC(=S)Nc1ccc(S(=O)(=O)NC(C)=O)cc1	inactive	–
Cc1c(Cl)c([N+](=O)[O-])nn1CC(=O)Nc1c(C)n(C)n(-c2ccccc2)c1=O	inactive	–
Cn1cccc1C(=O)N1CCC[C@@]2(CCN(c3ccccc3)C2)C1	12.6 µM (active)	–
N#CC(CC(=O)O)=C(c1ccccc1)c1ccccc1	–	-14.5% [at 2.29 µM] (inactive)
O=C(ON=C1CCN(S(=O)(=O)c2ccccc2)CC1)c1ccccc1	inactive	–
COc1ccccc1C/C(N)=N/OC(=O)c1ccc(C)c([N+](=O)[O-])c1	14.1 µM (active)	–
O=C(Nc1ccccc1N1CCN(C(=O)c2ccccc2)CC1)c1cc(Br)ccc1Cl	inactive	–
Cc1cc(/C=C2\SC(=S)NC2=O)c(C)n1C	5.01 µM (active)	–
c1ccc2cc(C3=NCCN3)ncc2c1	0.501 µM (active)	–
COc1cccc2c1C(=O)c1c(O)c3c(c(O)c1C2=O)C[C@@](O)(C(=O)CO)C[C@H]3O[C@H]1C[C@@H](N)[C@H](O)[C@@H](C)O1.[W]	–	-11.9% [at 11.4 µM] (inactive)
CCCC(=O)Nc1nnc(Cc2ccccc2)s1	12.6 µM (active)	–
COc1ncc2nc(-c3cc(F)cc(F)c3)c(=O)n(C)c2n1	2 µM (active)	–
CCOc1cc(CNc2ccc(OC)cc2)cc(Br)c1OCC(=O)NC(C)(C)C	11.2 µM (active)	–
CC(C)(C)C(=O)N1CCc2cc(-c3csc(N)n3)ccc21	7.08 µM (active)	–
Cc1noc(N)c1C(=O)Nc1ccc(F)cc1	8.91 µM (active)	–

SMILES	AC50	activity, negative = inhibition
CC(=O)c1cc2c(cc1NC(=O)c1c(-c3ccccc3)noc1C)OCO2	2.24 µM (active)	–
C#CCCCO/N=C1/C[C@@H](O)[C@@H](O)[C@@H]2[C@@H]3C(=O)N([C@@H](C)c4ccccc4)C(=O)[C@H]3CC[C@@H]12	–	-1.14% [at 11.4 µM] (inactive)
C=C(C)C1CC=C(C)/C(=N/NC(=O)c2ccc(NC(=O)c3cccc(C)c3)cc2)C1 (configuration not stated)	inactive	–
CC1=C(\C=C/C(C)=C/C=C\C(C)=C\C(=O)O)C(C)(C)CCC1	inactive and 20 µM (active)	–
COc1ccc(CCN(C)CCC(=O)Nc2c(C)cc(C)cc2C)cc1OC	inactive	–
OCCCCNCc1ccc(OCc2ccccc2Cl)cc1	5.01 µM (active)	–
O=C1C2C3C=CC(C3)C2C(=O)N1/N=C/c1cn(Cc2ccc(F)cc2)c2ccccc12 (configuration not stated)	inactive	–
COc1ccc(Oc2nc(C)cc(C)c2S(=O)(=O)c2ccc(C)cc2)cc1	inactive	–
CO/N=C(\C(=O)N[C@@H]1C(=O)N2C(C(=O)O)=C(COC(N)=O)CS[C@@H]12)c1ccco1	inactive	–
Cc1ccccc1C(=O)N1CCN(c2ccc([N+](=O)[O-])c(N3CCOCC3)c2)CC1	inactive	–
CC1(C)Cc2ccccc2C(N/N=C/c2cccc(F)c2)=N1	11.2 µM (active)	–
Cc1cnc(NC(=O)CSc2ccc(Cl)cc2)s1	3.16 µM (active)	–
O=C(Nc1ccc2oc(=O)c(C(=O)O)cc2c1)Oc1ccccc1	–	-15.3% [at 2.29 µM] (inactive)
Cc1ncc(N=Nc2ccccc2Cl)c(-c2ccccc2)n1	0.631 µM (active)	–
FC(F)(F)c1ccc(/C=N/N2CCN(Cc3cccc4ccccc34)CC2)cc1	inactive	–
CCCCOc1ccc(CN2CCC(O)CC2)cc1	inactive	–
O=S(=O)(Cc1cc(Oc2ccccc2)nc(-c2ccccc2)n1)c1ccccc1	0.708 µM (active)	–
O=C1CSC(c2ccccn2)N1c1ccc(Cl)c(Cl)c1 (configuration not stated)	10 µM (active)	–
Cc1nc(SCC(=O)Nc2c(C)n(C)n(-c3ccccc3)c2=O)nc(C)c1C	inactive	–
CN(C)c1ccc(-c2cncnc2NCc2cccnc2)cc1	1 µM (active)	–
